Compound activity deposited in PubChem by National Center for Advancing Translational Sciences (NCATS).
NTMT1 inhibitor: Primary qHTS for Inhibitors of N-terminal methyltransferase 1 (NTMT1): MTaseGlo Assay; N-terminal Xaa-Pro-Lys N-methyltransferase 1 (Homo sapiens), Q9BV86; 59,000 compounds, 2.5% hits; NTMT1 MTase-Glo SAH luminescence, purified enzyme; Potency, µM (titrated, usually from 114 µM), without a hit: top-dose activity change, negative = inhibition, usual class: inhibitors;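 further: plate controls were DMSO vehicle for no effect and no enzyme for full effect; nearly all actives have a fitted effect of over 65% in size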
Target sequence (Q9BV86 whole entry, looked up): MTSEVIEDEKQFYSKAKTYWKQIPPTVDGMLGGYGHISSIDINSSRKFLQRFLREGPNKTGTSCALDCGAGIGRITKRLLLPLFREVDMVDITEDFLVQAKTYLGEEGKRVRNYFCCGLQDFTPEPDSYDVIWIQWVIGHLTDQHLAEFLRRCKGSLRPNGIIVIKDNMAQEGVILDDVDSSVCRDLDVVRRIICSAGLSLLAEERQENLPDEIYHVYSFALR
HTT-AS act: Primary qHTS for Identification of Small Molecule Activators of Huntingtin-Antisense Promoter Activity; HEK293 HTT-AS promoter firefly luciferase reporter, 24 h; response scale: percent change from vehicle, -100% = no light; Potency, µM (highest dose often 57.5 µM), without a hit: top-dose activity change, positive = activation, actives largely listed as activators; 48,000 compounds, 0.24% hits; AID 1508624, 2021; further: nearly all actives have a fitted effect of over 55% in size
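Luminescence was read after Dual-Glo reagent and a 10 min room-temperature incubation. Values were normalized to vehicle (0% activity) and zero RLU (-100% activity). Reporter HEK293 cells had been exposed to compounds (up to 57.5 uM final) for 24 h.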
HTT prom inh: Primary qHTS for Identification of Small Molecule Inhibitors of Huntingtin Promoter Activity. Potency, µM (top dose mostly 57.5 µM), without a hit: at the top dose activity change, negative = inhibition, most hits filed as inhibitors. HEK293 HTT promoter firefly luciferase reporter, 24 h. 48,000 compounds, 0.93% hits; further: nearly all actives have a fitted effect of over 50% in size
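HEK293 cells carrying firefly luciferase reporters were seeded at 2,500 per well in Opti-MEM and cultured for 24 h. They were then treated with compounds at up to 57.5 uM final for 24 h at 37 degrees C before Dual-Glo luminescence readout.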
Starred values were filed as active, the others as inactive; ! = not active in a repeat; [ ] = another dose, or the depositor's remark. The sample as a whole holds a higher share of hits than the screen did. The call rests on the fitted dose curve; in most records, active means well fitted curve in the direction sought with a large enough effect; inconclusive means small, poorly fitted or top-dose-only effect, or another doubt; inactive means no such curve, though single readings can be large; an effect the other way counts as inactive or inconclusive. Potency means the concentration at half of the fitted maximal effect.

What do the screens show for `O=S(=O)(Nc1cnc2ccccc2c1)c1ccc(NCc2ccc(Br)cc2O)cc1`?
NTMT1 inhibitor: -4%

Results for O=C(Nc1ccccc1F)c1ccc(Cn2nc(N3CCN(c4ccccc4)CC3)ccc2=O)o1 ?
NTMT1 inhibitor: 0%; HTT-AS act: -31%; HTT prom inh: inconclusive

Results for CCOc1ccc(/C=C/C(=O)Nc2sc3c(c2C(=O)OC)C(C(=O)OC)CC3)cc1 (stereo not given) ?
NTMT1 inhibitor: 10µM*; HTT-AS act: -10%; HTT prom inh: -13%

How did C/C=C1\NC(=O)[C@H]2CSSCC/C=C\[C@H](CC(=O)N[C@H](C(C)C)C(=O)N2)OC(=O)[C@H](C(C)C)NC1=O do in these assays?
NTMT1 inhibitor: -4%

Results for CN1C(=O)CC[C@H]1c1cccnc1 ?
NTMT1 inhibitor: -15%[57.5 µM]; HTT-AS act: -2%; HTT prom inh: 6%

How did Cc1ccc(Cl)cc1Nc1nn2c(=O)c3ccc(C(=O)NCc4cccs4)cc3nc2s1 do in these assays?
NTMT1 inhibitor: 79µM*; HTT-AS act: -42%; HTT prom inh: inconclusive

How did Cc1cc(NS(=O)(=O)CCNC(=O)Cc2ccc(Cl)c(Cl)c2)no1 do in these assays?
NTMT1 inhibitor: 1%

How did FC(F)(F)c1cccc(Nc2nc3nonc3nc2Nc2ccc(Cl)cc2)c1 do in these assays?
NTMT1 inhibitor: 9%; HTT-AS act: -94%; HTT prom inh: 0.35µM*

Results for CC(=O)Nc1sc2c(c1C(=O)c1ccccc1)CCN(C(C)C)C2 ?
NTMT1 inhibitor: -4%

Results for CS(=O)(=O)c1ccc(C(=O)OCC(=O)N2CCC(Cc3ccccc3)CC2)cc1[N+](=O)[O-] ?
NTMT1 inhibitor: 3%

What do the screens show for `CN1CCCN(C(=O)c2cccc(-c3ccc(/C=C4\C(=O)Nc5ccc(Cl)cc54)o3)c2)CC1`?
NTMT1 inhibitor: 7.9µM*

What do the screens show for `CC(C)S(=O)(=O)Nc1ccc(F)c(C(=O)c2c[nH]c3ncc(-c4cccnc4)cc23)c1F`?
NTMT1 inhibitor: -6%[57.5 µM]

How did Cc1ccc(CCNC(=O)c2c[nH]c3ccc(S(=O)(=O)Nc4cccc(C(F)(F)F)c4)cc3c2=O)cc1 do in these assays?
NTMT1 inhibitor: 14%; HTT-AS act: -43%; HTT prom inh: 16µM*

What do the screens show for `CCN(CC)CCNC(=O)c1c(C)[nH]c(/C=C2\C(=O)Nc3ccc(Cl)cc32)c1C`?
NTMT1 inhibitor: 25µM*

Results for Cc1cc(C)cc(NC(=O)c2cc(S(=O)(=O)N3CCCCCC3)cn2C)c1 ?
NTMT1 inhibitor: 13%; HTT-AS act: -13%; HTT prom inh: -9%

How did CC1C/C=C/C=C\CCCCC(O)C/C=C/C(=O)O1 (stereo not given) do in these assays?
NTMT1 inhibitor: 15%[57.5 µM]

Results for Cc1cc(-c2ccc(/C=C3\SC(=Nc4ccc(Cl)c(C(=O)O)c4)NC3=O)o2)c([N+](=O)[O-])cc1C ?
NTMT1 inhibitor: 25µM*

How did CC(=O)OC1C(O)CC(O[C@@H]2O[C@H](CO)[C@@H](O)[C@H](O)[C@H]2O)C2CCC3C(=O)OC(c4ccoc4)CC3(C)C21 (stereo not given in full) do in these assays?
NTMT1 inhibitor: 1%[29.8 µM]

What do the screens show for `COC12CC3C(C(C)C1=CC(=O)O2)C(O)C(OC(C)=O)C1C(C)(C)C(OC(C)=O)CCC31C` (stereo not given)?
NTMT1 inhibitor: 4%[29.8 µM]

Results for CC(c1c[nH]c2ccccc12)C(O)C(=O)O (stereo not given) ?
NTMT1 inhibitor: 4%[57.5 µM]

How did C[C@@H]1CN(CC(=O)N2CC(C)(C)c3ncc(Cc4ccc(F)cc4)cc32)[C@@H](CN2CCOC[C@H]2C)CN1 do in these assays?
NTMT1 inhibitor: 79µM*!

What do the screens show for `CCOC(=O)C1CCN(C(=O)Cn2c(=O)cc(C)c3c(C)nn(C)c32)CC1`?
NTMT1 inhibitor: -1%; HTT-AS act: -32%; HTT prom inh: inconclusive

What do the screens show for `Cc1ccc(Cl)cc1N1CCN(c2ncnc3c2nc2n3CCCCC2)CC1`?
NTMT1 inhibitor: -2%; HTT-AS act: -32%; HTT prom inh: inconclusive

What do the screens show for `c1ccc(Cn2c(-c3ccc(OCC(C4CCNCC4)n4c(-c5ccccc5)nc5ccccc54)cc3)nc3ccccc32)cc1` (stereo not given)?
NTMT1 inhibitor: 28µM*

Results for COc1cc(Cl)c(NS(=O)(=O)c2ccc3c(c2)CC(C)N3C(=O)C2CCC2)c(OC)c1 (stereo not given) ?
NTMT1 inhibitor: 1%; HTT-AS act: -87%; HTT prom inh: 8.9µM*

Results for C=CC(=O)N1CC[C@@H](Oc2nc(Nc3ccc(N4CCC(N5CCN(C)CC5)CC4)cc3)c(C(N)=O)nc2CC)C1 ?
NTMT1 inhibitor: 4µM*

Results for Cc1cc(N2CCN(c3ccccc3F)CC2)n2cnnc2n1 ?
NTMT1 inhibitor: -1%; HTT-AS act: -35%; HTT prom inh: -33%
